Screening results (PubChem)
The list is a sample of the results.
aSyn 5UTR act – Activators via SNCA 5'UTR binding, MLPCN. AID 1814, 2009. alpha-synuclein 5'UTR reporter, activators screen. activity score, % (tested at 7.5 µM), hits read low. 7.1% of 300,000 active; in the data active = activity score below about -60%
An asterisk follows results filed as active.

SMILES	aSyn 5UTR act
O=C(Nc1ccccc1Cl)C1Cc2ccccc2O/C1=N\O (stereo not drawn)	-88*
CCC(=O)n1nc(-c2ccco2)nc1SCc1ccccc1	-74*
COc1cc(/C=N/n2cnnc2)ccc1OCc1ccccc1	-72*
CCCc1cc(C(=O)NC2CCCC2)no1	-94*
O=Cc1[nH]c2ccccc2c1N(C(=O)CCl)c1ccc([N+](=O)[O-])cc1	84
COC(=O)c1ccc(NC(=O)C2CC3CCC2C3)cc1 (stereo not drawn)	-194*
Cc1cc(=O)oc2cc(OCc3cc4c(cc3Cl)OCO4)ccc12	-66*
c1ccc(-c2nc3ccccc3[nH]2)cc1	-138*
C=C(C)c1sc(-c2ccc(Cl)cc2)nc1C	-223*
O=[N+]([O-])c1ccc(Nc2ccc3ccccc3c2)nc1	-168*
Cc1ccc(S(=O)(=O)Nc2cccc3cccnc23)c([N+](=O)[O-])c1	71
CC(NC(=O)c1ccc([N+](=O)[O-])o1)C12CC3CC(CC(C3)C1)C2 (stereo not drawn)	-168*
Nc1c(S(=O)(=O)c2cccc(Cl)c2)c2nc3ccccc3nc2n1/N=C/c1ccc(O)c(O)c1	89
S=C(NCCc1ccccc1)Nc1cnc2ccccc2c1	-115*
Cc1cccc(Oc2cc([N+](=O)[O-])cc3c2C(=O)Nc2ccccc2O3)c1	-68*
CCN(CC)CCCNC(=O)c1ccc2c3n(nc2c1)-c1ccc(Cl)cc1CO3	-246*
Cc1cc(C(=O)Nc2nc3ccc(Cl)cc3s2)nn1C	-128*
Nc1ccccc1SCC(=O)Nc1ccc2c(c1)OCCO2	-89*
Cc1cc(NC(=O)c2cccc(Oc3ccccc3)c2)n[nH]1	-109*
CNC(=O)c1sc(-c2ccccc2)nc1C	-78*
O=c1cc(-c2ccccc2)oc2ccc(O)cc12	-90*
COc1cccc(C(=O)O/N=C(\N)c2ccc([N+](=O)[O-])cc2)c1OC	-208*
N/C(=N\OC(=O)c1cccc(C(F)(F)F)c1)c1cnccn1	-81*
O=C1CCN(CCc2ccccc2)CCN1CCSc1ccccc1	-69*
O=C(NCc1cccnc1)Nc1ccc(Cl)c(Cl)c1	-110*
SMILES	aSyn 5UTR act
Clc1ccccc1OCc1nnc(-c2ccccc2Br)o1	-173*
CC(C)c1ccc(Nc2nnc(SCC(=O)Nc3ncc(S(=O)(=O)c4ccc([N+](=O)[O-])cc4)s3)s2)cc1	-66*
COC(=O)c1cc(-c2ccc(OC)cc2)n[nH]1	-103*
Cc1ccc(Nc2nc(CSc3nnc(-c4ccccc4C)n3C)cs2)cc1	-93*
O=C(CN1C(=O)S/C(=C\c2ccc(O)cc2)C1=O)c1ccccc1	-157*
Cc1cc(OCc2cc(C(=O)N(C)Cc3ccccn3)no2)cc(C)c1Cl	-77*
COc1ccc(C(=O)Nc2ccc3c(c2)nc2n3CCSC2)cc1	-67*
COc1cc(/C=N/NC(N)=S)cc(Br)c1OCc1ccccc1F	-74*
CC(C)(C)c1ccc(C(=O)CS(=O)(=O)c2ccccc2)cc1	-133*
O=C(C1=C(O)C(=O)N(c2ncccn2)C1c1ccc(Cl)c(Cl)c1)c1ccco1 (stereo not drawn)	-81*
CCOc1cc(/C=N/Nc2cc(C)nc(-n3nc(C)cc3C)n2)ccc1O	68
COc1ccc(-c2nc(=S)c3c([nH]2)Oc2ccc(C)cc2C3)cc1O	-76*
O=C(OCc1ccc(C(=O)c2ccccc2)cc1)c1cccc(-c2nnc(-c3ccccc3)o2)c1	-80*
O=C(COc1ccc([N+](=O)[O-])cc1)Nc1nc(-c2ccccn2)cs1	57
C#CCN(C)CCCOc1ccc(Cl)cc1Cl	-79*
O=C(N/N=C1/CC2C=CCC12)c1ccco1 (stereo not drawn)	-66*
CN(C)C(=O)c1cc(C(=O)c2ccc(C(F)(F)F)cc2)c[nH]1	-151*
O=C1NC(=Nc2ccccc2)S/C1=C\c1cccs1	-92*
O=C(O)c1ccc(-c2nc(-c3ccc(Cl)cc3)cs2)cc1	-173*
Cc1cc(-c2csc(NC(=O)c3cccc(S(=O)(=O)N(C)C)c3)n2)c(C)n1-c1ccccc1	-83*
CN(C)/C=C/C(=O)c1ccc(-c2ccc(Cl)cc2Cl)o1	-106*
O=C1C(=O)N(c2cccc(Cl)c2)C(c2ccccc2[N+](=O)[O-])/C1=C(\O)c1ccccc1 (stereo not drawn)	-88*
CC(=O)c1cccc(N/C=C\C(=O)c2ccc(C)cc2)c1	-159*
Cc1cc(C)c2[nH]c(C(=O)Nc3ccc4c(c3)OCO4)cc2c1	-66*
COc1ccc(-c2nc3cc([N+](=O)[O-])ccc3o2)cc1	-231*
SMILES	aSyn 5UTR act
CC(C)(C)S(=O)(=O)c1cnc2c(-c3ccc(Cl)cc3)cnn2c1N	-78*
COCCNC(=O)c1ccc2c(Cl)c3c(nc2c1)CCC3	-145*
CC1=NN(c2ccccc2)C(=O)C1C(=O)C(=O)Nc1ccc(F)cc1 (stereo not drawn)	-168*
O=C(COc1ccc2c(c1)OCO2)Nc1cccc(F)c1	-94*
COCCN(Cc1ccccc1)C(=S)Nc1ccc(Cl)cc1	59
CCOC(=O)Cn1cnc2c(cnn2-c2ccc(Cl)cc2)c1=O	-65*
Clc1ccc(N2CCN(c3cnc4ccccc4n3)CC2)cc1	-137*
O=C(Nc1ccc(NC(=O)c2cccs2)c(Cl)c1)c1cccs1	-118*
CC1=CC(C)=Nc2ccc(C)cc2N1	-63*
Oc1ccc(Nc2nc3ccccc3nc2Nc2ccc(O)cc2)cc1	108
CCOc1ccc(NC(=O)CSc2nncc(=O)[nH]2)cc1	-76*
CN(C)S(=O)(=O)c1cccc(NC(=O)COC(=O)c2cc3ccccc3oc2=O)c1	-105*
COc1cc(N2Cc3ccccc3C2)ccc1C=O	-151*
CCCCNC(=S)NNC(=O)c1csc(C)c1	-63*
COc1ccc(NC(=O)Nc2nnc(-c3cccs3)s2)cc1	-113*
Cc1cccc(C)c1OCc1cc(C(=O)N2CC3C[C@@H]4CC2C[C@H](C3)C4)no1	-117*
Cc1cc(C)nc(/N=C(\N)Nc2ccc(F)c([N+](=O)[O-])c2)n1	-124*
COc1ccc(/C(N)=N/OC(=O)c2ccc3c(c2)OCO3)cc1OC	-87*
OCCN1CCN(CCCN2c3ccccc3Sc3ccc(C(F)(F)F)cc32)CC1	-65*
COc1cccc2cc(NC(=O)C3CCCCC3)c(=O)oc12	-162*
Fc1ccc(-c2nnc(NC3=NCCCCC3)o2)cc1	98
CCCCC(=O)Nc1ccc2c(c1)oc1ccccc12	-251*
COc1c(C)cccc1C(=O)Nc1ccc(N2CCOCC2)c(Cl)c1	-173*
FC(F)Sc1ccc(N=C2NN=C(c3ccc4c(c3)OCCO4)CS2)cc1	-127*
O=c1sc(/C=N/Nc2ccccc2)c(Cl)n1Cc1ccccc1	-84*
SMILES	aSyn 5UTR act
COc1cccc(C(=O)N/N=C(/c2ccccc2)c2ccccn2)c1	73
Cc1ccc(N=Nc2ccc(O)c(/C=N\NC(=O)c3ccc(N)cc3)c2)cc1C	58
N#Cc1c(/N=C/c2cc(Br)cs2)sc2c1CCC2	-190*
CCOc1ccccc1C(=O)Nc1ccc2nc3n(c(=O)c2c1)CCCCC3	-77*
O=c1c2[nH]c3cccc(Cl)c3c2ncn1CC1CCCO1 (stereo not drawn)	-80*
COc1ccc(-c2nc(CS(=O)CC(=O)NCCCN3CCCC(C)C3)c(C)o2)cc1OC (stereo not drawn)	-101*
CC(C)SCCCCOc1ccc2ccccc2c1	-112*
NC(=O)c1ccsc1NC(=O)COc1ccccc1	-136*
Cc1cc(N/N=C/c2ccccc2[N+](=O)[O-])nc(-n2nc(C)cc2C)n1	57
CCc1nc(N)nc(N)c1-c1ccc(Cl)cc1	85
Cc1cc(SCC(=O)N/N=C/c2ccc(O)cc2O)nc2ccccc12	58
Cc1csc(NC(=S)NC(=O)c2ccccc2)n1	-179*
O=C(Nc1ccc([N+](=O)[O-])cc1)N1CCc2ccccc2C1	-106*
NNC(=O)c1ccc(OCC2CC(c3ccc(Cl)cc3)=NO2)cc1 (stereo not drawn)	-74*
CC(=O)c1cc2c(cc1NC(=O)c1ccc(C)cc1)OCO2	-101*
O=C(O)c1ccc(/C=N/Nc2cccc(C(F)(F)F)c2)cc1	-137*
Cc1ccc(NC(=O)N2CCc3ccccc3C2)c(C)c1	-76*
